Records with an inconclusive call do not appear. Active and inactive are the calls of the source. Unless noted, calls come from the whole dose curve; as a rule, active = well fitted curve in the direction sought with a large enough effect; inconclusive = small, poorly fitted or top-dose-only effect, or another doubt; inactive = no such curve, though single readings can be large; an effect the other way counts as inactive or inconclusive.
Legend:
[1] = molecular target: ATP-dependent 6-phosphofructokinase (Trypanosoma brucei brucei) (UniProt O15648); assay: qHTS Assay to Find Inhibitors of T. brucei phosphofructokinase: hit validation (AID 492961);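 note: luminescence reports ADP formed as PFK phosphorylates fructose-6-phosphate with ATP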
ATP-dependent 6-phosphofructokinase (Trypanosoma brucei brucei), sequence (O15648 whole entry, looked up): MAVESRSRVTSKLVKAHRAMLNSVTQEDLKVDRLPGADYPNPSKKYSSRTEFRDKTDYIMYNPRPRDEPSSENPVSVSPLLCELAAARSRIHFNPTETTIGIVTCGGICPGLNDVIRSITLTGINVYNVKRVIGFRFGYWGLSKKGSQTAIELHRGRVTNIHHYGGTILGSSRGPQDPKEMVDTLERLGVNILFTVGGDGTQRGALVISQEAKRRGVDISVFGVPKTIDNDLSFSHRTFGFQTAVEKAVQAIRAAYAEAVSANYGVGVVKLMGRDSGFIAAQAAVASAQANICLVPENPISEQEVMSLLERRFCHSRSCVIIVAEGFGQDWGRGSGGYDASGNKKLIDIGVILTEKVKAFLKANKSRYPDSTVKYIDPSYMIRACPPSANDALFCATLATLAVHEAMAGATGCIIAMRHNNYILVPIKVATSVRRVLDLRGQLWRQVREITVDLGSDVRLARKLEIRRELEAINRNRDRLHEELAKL
Summary of the method: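 Inhibition of parasite PFK is measured as reduced ADP formation, quantified via luciferase after ATP depletion. Assay used 0.1 mM ATP, 0.5 mM F6P, 1.25 nM enzyme, 45 min incubation.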

[2] = molecular target: Luciferin 4-monooxygenase (Photinus pyralis) (UniProt P08659); assay: Biochemical firefly luciferase enzyme assay for NPC (AID 624030);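 note: purified P. pyralis luciferase at 10 nM with luciferin and ATP substrate; nearly all actives have a fitted effect of over 70% in size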
Luciferin 4-monooxygenase (Photinus pyralis), sequence (P08659 whole entry, looked up): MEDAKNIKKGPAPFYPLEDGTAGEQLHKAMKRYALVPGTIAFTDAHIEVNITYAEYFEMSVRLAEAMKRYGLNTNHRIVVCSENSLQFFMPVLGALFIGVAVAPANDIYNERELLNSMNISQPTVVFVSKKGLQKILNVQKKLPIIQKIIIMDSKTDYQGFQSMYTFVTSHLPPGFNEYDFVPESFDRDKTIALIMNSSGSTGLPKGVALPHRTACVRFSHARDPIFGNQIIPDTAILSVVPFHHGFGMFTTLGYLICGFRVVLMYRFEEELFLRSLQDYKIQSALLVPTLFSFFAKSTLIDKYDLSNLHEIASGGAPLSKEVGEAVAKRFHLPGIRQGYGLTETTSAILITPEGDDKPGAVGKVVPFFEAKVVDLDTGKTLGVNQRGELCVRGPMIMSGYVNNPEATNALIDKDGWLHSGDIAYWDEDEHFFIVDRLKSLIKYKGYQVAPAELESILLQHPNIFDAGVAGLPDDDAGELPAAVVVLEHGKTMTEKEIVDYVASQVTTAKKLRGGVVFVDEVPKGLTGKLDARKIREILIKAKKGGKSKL
Summary of the method: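 Purified P. pyralis luciferase at 10 nM in 50 mM Tris Acetate (final), luminescence read within 5 minutes of enzyme addition to compounds. Activity normalised to PTC124 versus DMSO; concentration-response curves classed by r2, magnitude and activity.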

[3] = S16 Schwann cell viability assay (CellTiter-Glo assay) (AID 624031);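 note: native untransfected S16 rat Schwann cells; cellular ATP luminescence as a viability measure; nearly all actives have a fitted effect of over 70% in size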
Summary of the method: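 Following overnight culture in 10% FBS DMEM, parental S16 rat Schwann cells are dosed for 24 h at 37 °C. Viability is read as CellTiter-Glo luminescence and expressed as % activity relative to DMSO (0%) and no-cell wells.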

[4] = S16 Schwann cell PMP22 intronic element firefly luciferase assay (AID 624032); note: potency is the fitted concentration of half-maximal effect; nearly all actives have a fitted effect of over 30% in size
Summary of the method: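 Rat S16 Schwann cells stably carrying firefly luciferase driven by a PMP22 intronic element, in 10% FBS, treated 24 h at 37 C. ONE-Glo luminescence normalized to PTC124 control and DMSO (0%); curves classed by r2, magnitude and activity.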

[5] = S16 Schwann cell PMP22 intronic element beta-lactamase assay (AID 624044; calls by dose curve; note: nearly all actives have a fitted effect of over 15% in size)
Summary of the method: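 Rat S16 Schwann cells with beta-Lac driven by a PMP22 intronic element, compound-treated 24 h at 37 °C. LiveBLAzer FRET B/G read: 460 nm normalized to potassium clavulanate vs DMSO; 535 nm FRET as viability; concentration-effect curves classified.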

3D7 = assay: qHTS profiling for inhibitors of Plasmodium falciparum proliferation (AID 504749); note: nearly all actives have a fitted effect of over 60% in size; conditions: P. falciparum in erythrocytes, SYBR Green DNA, 72 h; series mostly up to 28.7 µM
Summary of the method: (§1)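 P. falciparum-infected erythrocytes (0.3% parasitemia, 2.5% hematocrit) incubated with compound 72 h at 37 C, 5% CO2. Parasite DNA detected by SYBR Green after lysis, overnight at room temperature; normalised to 0.29 uM artemisinin and DMSO.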

AA1029 = assay: as above; conditions: P. falciparum in erythrocytes, SYBR Green DNA, 72 h; series mostly up to 28.7 µM
Summary of the method: as §1

AS120 = assay: as above; conditions: P. falciparum in erythrocytes, SYBR Green DNA, 72 h; series mostly up to 28.7 µM
Summary of the method: as §1

ATS189 = assay: as above; conditions: P. falciparum in erythrocytes, SYBR Green DNA, 72 h; series mostly up to 28.7 µM
Summary of the method: as §1

ATS95 = assay: as above; conditions: P. falciparum in erythrocytes, SYBR Green DNA, 72 h; series mostly up to 28.7 µM
Summary of the method: as §1

C2A = assay: as above; conditions: P. falciparum in erythrocytes, SYBR Green DNA, 72 h; series mostly up to 28.7 µM
Summary of the method: as §1

CP185 = assay: as above; conditions: P. falciparum in erythrocytes, SYBR Green DNA, 72 h; series mostly up to 28.7 µM
Summary of the method: as §1

CP191 = assay: as above; conditions: P. falciparum in erythrocytes, SYBR Green DNA, 72 h; series mostly up to 28.7 µM
Summary of the method: as §1

CP192 = assay: as above; conditions: P. falciparum in erythrocytes, SYBR Green DNA, 72 h; series mostly up to 28.7 µM
Summary of the method: as §1

CP194 = assay: as above; conditions: P. falciparum in erythrocytes, SYBR Green DNA, 72 h; series mostly up to 28.7 µM
Summary of the method: as §1

CP201 = assay: as above; conditions: P. falciparum in erythrocytes, SYBR Green DNA, 72 h; series mostly up to 28.7 µM
Summary of the method: as §1

CP203 = assay: as above; conditions: P. falciparum in erythrocytes, SYBR Green DNA, 72 h; series mostly up to 28.7 µM
Summary of the method: as §1

CP215 = assay: as above; conditions: P. falciparum in erythrocytes, SYBR Green DNA, 72 h; series mostly up to 28.7 µM
Summary of the method: as §1

CP217 = assay: as above; conditions: P. falciparum in erythrocytes, SYBR Green DNA, 72 h; series mostly up to 28.7 µM
Summary of the method: as §1

CP237 = assay: as above; conditions: P. falciparum in erythrocytes, SYBR Green DNA, 72 h; series mostly up to 28.7 µM
Summary of the method: as §1

CP238 = assay: as above; conditions: P. falciparum in erythrocytes, SYBR Green DNA, 72 h; series mostly up to 28.7 µM
Summary of the method: as §1

CP247 = assay: as above; conditions: P. falciparum in erythrocytes, SYBR Green DNA, 72 h; series mostly up to 28.7 µM
Summary of the method: as §1

CP252 = assay: as above; conditions: P. falciparum in erythrocytes, SYBR Green DNA, 72 h; series mostly up to 28.7 µM
Summary of the method: as §1

CP256 = assay: as above; conditions: P. falciparum in erythrocytes, SYBR Green DNA, 72 h; series mostly up to 28.7 µM
Summary of the method: as §1

CP260 = assay: as above; conditions: P. falciparum in erythrocytes, SYBR Green DNA, 72 h; series mostly up to 28.7 µM
Summary of the method: as §1

CP262 = assay: as above; conditions: P. falciparum in erythrocytes, SYBR Green DNA, 72 h; series mostly up to 28.7 µM
Summary of the method: as §1

CP265 = assay: as above; conditions: P. falciparum in erythrocytes, SYBR Green DNA, 72 h; series mostly up to 28.7 µM
Summary of the method: as §1

CP266 = assay: as above; conditions: P. falciparum in erythrocytes, SYBR Green DNA, 72 h; series mostly up to 28.7 µM
Summary of the method: as §1

CP268 = assay: as above; conditions: P. falciparum in erythrocytes, SYBR Green DNA, 72 h; series mostly up to 28.7 µM
Summary of the method: as §1

CP269 = assay: as above; conditions: P. falciparum in erythrocytes, SYBR Green DNA, 72 h; series mostly up to 28.7 µM
Summary of the method: as §1

CP286 = assay: as above; conditions: P. falciparum in erythrocytes, SYBR Green DNA, 72 h; series mostly up to 28.7 µM
Summary of the method: as §1

CP291 = assay: as above; conditions: P. falciparum in erythrocytes, SYBR Green DNA, 72 h; series mostly up to 28.7 µM
Summary of the method: as §1

CP297 = assay: as above; conditions: P. falciparum in erythrocytes, SYBR Green DNA, 72 h; series mostly up to 28.7 µM
Summary of the method: as §1

CP305 = assay: as above; conditions: P. falciparum in erythrocytes, SYBR Green DNA, 72 h; series mostly up to 28.7 µM
Summary of the method: as §1

CP315 = assay: as above; conditions: P. falciparum in erythrocytes, SYBR Green DNA, 72 h; series mostly up to 28.7 µM
Summary of the method: as §1

CP325 = assay: as above; conditions: P. falciparum in erythrocytes, SYBR Green DNA, 72 h; series mostly up to 28.7 µM
Summary of the method: as §1

CP329 = assay: as above; conditions: P. falciparum in erythrocytes, SYBR Green DNA, 72 h; series mostly up to 28.7 µM
Summary of the method: as §1

CP335 = assay: as above; conditions: P. falciparum in erythrocytes, SYBR Green DNA, 72 h; series mostly up to 28.7 µM
Summary of the method: as §1

DFO2036 = assay: as above; conditions: P. falciparum in erythrocytes, SYBR Green DNA, 72 h; series mostly up to 28.7 µM
Summary of the method: as §1

DIV14 = assay: as above; conditions: P. falciparum in erythrocytes, SYBR Green DNA, 72 h; series mostly up to 28.7 µM
Summary of the method: as §1

DIV30 = assay: as above; conditions: P. falciparum in erythrocytes, SYBR Green DNA, 72 h; series mostly up to 28.7 µM
Summary of the method: as §1

Dd2 = assay: as above; conditions: P. falciparum in erythrocytes, SYBR Green DNA, 72 h; series mostly up to 28.7 µM
Summary of the method: as §1

ECU = assay: as above; conditions: P. falciparum in erythrocytes, SYBR Green DNA, 72 h; series mostly up to 28.7 µM
Summary of the method: as §1

FAB9 = assay: as above; conditions: P. falciparum in erythrocytes, SYBR Green DNA, 72 h; series mostly up to 28.7 µM
Summary of the method: as §1

GB4 = assay: as above; conditions: P. falciparum in erythrocytes, SYBR Green DNA, 72 h; series mostly up to 28.7 µM
Summary of the method: as §1

HB3 = assay: as above; conditions: P. falciparum in erythrocytes, SYBR Green DNA, 72 h; series mostly up to 28.7 µM
Summary of the method: as §1

JCK = assay: as above; conditions: P. falciparum in erythrocytes, SYBR Green DNA, 72 h; series mostly up to 28.7 µM
Summary of the method: as §1

N140 = assay: as above; conditions: P. falciparum in erythrocytes, SYBR Green DNA, 72 h; series mostly up to 28.7 µM
Summary of the method: as §1

P93_24 = assay: as above; conditions: P. falciparum in erythrocytes, SYBR Green DNA, 72 h; series mostly up to 28.7 µM
Summary of the method: as §1

P94_40 = assay: as above; conditions: P. falciparum in erythrocytes, SYBR Green DNA, 72 h; series mostly up to 28.7 µM
Summary of the method: as §1

PAD = assay: as above; conditions: P. falciparum in erythrocytes, SYBR Green DNA, 72 h; series mostly up to 28.7 µM
Summary of the method: as §1

PC15 = assay: as above; conditions: P. falciparum in erythrocytes, SYBR Green DNA, 72 h; series mostly up to 28.7 µM
Summary of the method: as §1

PC26 = assay: as above; conditions: P. falciparum in erythrocytes, SYBR Green DNA, 72 h; series mostly up to 28.7 µM
Summary of the method: as §1

PC49 = assay: as above; conditions: P. falciparum in erythrocytes, SYBR Green DNA, 72 h; series mostly up to 28.7 µM
Summary of the method: as §1

SC27B = assay: as above; conditions: P. falciparum in erythrocytes, SYBR Green DNA, 72 h; series mostly up to 28.7 µM
Summary of the method: as §1

TAB109 = assay: as above; conditions: P. falciparum in erythrocytes, SYBR Green DNA, 72 h; series mostly up to 28.7 µM
Summary of the method: as §1

TAB113 = assay: as above; conditions: P. falciparum in erythrocytes, SYBR Green DNA, 72 h; series mostly up to 28.7 µM
Summary of the method: as §1

TAB165 = assay: as above; conditions: P. falciparum in erythrocytes, SYBR Green DNA, 72 h; series mostly up to 28.7 µM
Summary of the method: as §1

Measured: Potency

CCN(CC)CCO[C@H]1CC[C@@]2(C)C(=CC[C@@H]3[C@H]2CC[C@]2(C)C(=O)CC[C@H]32)C1
active: [4] 9.07 µM
inactive: all other assays above

Reference: PubChem BioAssay (NCATS)
